# Inconclusive results are not listed. A call without a number means that no potency is given here. Unmarked numbers belong to inactive results. Active and inactive are the calls of the source. The call rests on the fitted dose curve; in most records, active means well fitted curve in the direction sought with a large enough effect in the repeat runs; inconclusive means weak or mixed curves; inactive means no such curve, though single readings can be large; an effect the other way counts as inactive or inconclusive.
# Tests used:
# [1] = qHTS RealTime-Glo MT Cell Viability Assay in HEK293 cells - 16 hour (AID 1224872); further: nearly all actives have a fitted effect of over 50% in size; further: potency means the concentration at half of the fitted maximal effect
# Summary of the method: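 Quantitative high-throughput screen of the Tox21 10K library in HEK293: cells and RealTime-Glo reagents plated together, compound added at 5 h, luminescence monitored through 40 h at 37 C.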
# [2] = qHTS RealTime-Glo MT Cell Viability Assay in HepG2 cells - 8 hour (AID 1224873); further: nearly all actives have a fitted effect of over 55% in size
# Summary of the method: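 HepG2 cells (600/well) mixed with RealTime-Glo MT reagent, settled 5 h at 37 C/5% CO2 before compound addition. Nonlytic NanoLuc luminescence from viable-cell prosubstrate reduction read repeatedly during 40 h treatment at 37 C.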
# [3] = qHTS RealTime-Glo MT Cell Viability Assay in HEK293 cells - 40 hour (AID 1224874); details: RealTime-Glo luminescence; max response: hits give low values; further: nearly all actives have a fitted effect of over 50% in size; further: potency means the concentration at half of the fitted maximal effect
# Summary of the method: (§1)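 Kinetic, non-lysing viability readout. Seed HEK293 (600/well) with reagent, incubate 5 h at 37 C/5% CO2, pin 23 nL compound in DMSO, incubate at 37 C, read luminescence at 0, 8, 16, 24, 32, 40 h.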
# [4] = A CellTox Green Cytotoxicity Assay to monitor cytotoxicity in HEK293 cells - 24 hour (AID 1224875); further: series mostly up to about 77 µM; nearly all actives have a fitted effect of over 45% in size
# Summary of the method: (§2)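 Real-time, in one plate: 600 HEK293 cells/well with dead-cell DNA dye, pinned compound after 5 h, 37 C incubation over 40 h; viable cells give no appreciable fluorescence.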
# [5] = A CellTox Green Cytotoxicity Assay to monitor cytotoxicity in HepG2 cells - 16 hour (AID 1224876); further: nearly all actives have a fitted effect of over 45% in size
# Summary of the method: (§3)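 Cytotoxicity was tracked as dead-cell DNA fluorescence in HepG2 cells treated with test compounds at 37 C; each time-point value comes from one kinetic series spanning 0, 8, 16, 24, 32 and 40 h.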
# [6] = qHTS RealTime-Glo MT Cell Viability Assay in HepG2 cells - 32 hour (AID 1224877); further: nearly all actives have a fitted effect of over 55% in size
# Summary of the method: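 Compound treatment began 5 h after plating HepG2 cells (600/well) with NanoLuc luciferase and prosubstrate. Plates stayed at 37 C for 40 h; luminescence was captured at six time points, 0 h through 40 h.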
# [7] = A CellTox Green Cytotoxicity Assay to monitor cytotoxicity in HepG2 cells - 40 hour (AID 1224879); further: nearly all actives have a fitted effect of over 40% in size; further: potency means the concentration at half of the fitted maximal effect
# Summary of the method: as §3
# [8] = qHTS RealTime-Glo MT Cell Viability Assay in HEK293 cells - 0 hour (AID 1224880); further: nearly all actives have a fitted effect of over 45% in size; further: potency means the concentration at half of the fitted maximal effect
# Summary of the method: as §1
# [9] = A CellTox Green Cytotoxicity Assay to monitor cytotoxicity in HEK293 cells - 32 hour (AID 1224881); further: nearly all actives have a fitted effect of over 40% in size
# Summary of the method: as §2
# [10] = A CellTox Green Cytotoxicity Assay to monitor cytotoxicity in HepG2 cells - 24 hour (AID 1224878); further: nearly all actives have a fitted effect of over 45% in size; further: potency means the concentration at half of the fitted maximal effect
# Summary of the method: as §3
SMILES,Potency [1],outcome [2],max response [3] [%],Potency [4],Potency [5],Potency [6],Potency [7],Potency [8],Potency [9],Potency [10],Potency [3]
Cc1ccc(S(=O)(=O)NC(=O)NC2CCCC2)cc1,inactive,inactive,0.385,inactive,inactive,inactive,inactive,inactive,inactive,,
CCC1=C(C)CN(C(=O)NCCc2ccc(S(=O)(=O)NC(=O)NC3CCC(C)CC3)cc2)C1=O (centres undefined),inactive,inactive,-23,inactive,inactive,inactive,inactive,inactive,inactive,,
C=CC(O)CCCCC (centres undefined),inactive,inactive,0.0439,inactive,inactive,inactive,inactive,inactive,inactive,,
CC(C)(C)c1ccc(CCC=O)cc1,inactive,inactive,3.22,inactive,inactive,inactive,,inactive,inactive,,
Clc1nc2ccccc2nc1Cl,inactive,inactive,,inactive,inactive,inactive,inactive,inactive,inactive,inactive,
C=C[Si]1(C)O[Si](C)(C=C)O[Si](C)(C=C)O[Si](C)(C=C)O1 (centres undefined),inactive,inactive,-1.07,inactive,,inactive,,inactive,inactive,,
CC(O)CN (centres undefined),inactive,inactive,1.55,inactive,inactive,inactive,inactive,inactive,inactive,,
Oc1ccc(Oc2ccccc2)cc1,14.7 µM (active),inactive,,inactive,,inactive,36.9 µM (active),inactive,,36.9 µM (active),14.7 µM (active)
CCC[Si](OC)(OC)OC,inactive,inactive,-8.66,inactive,inactive,inactive,inactive,inactive,inactive,,
CCCCCCCCCCCCSC#N,inactive,inactive,0.323,inactive,inactive,inactive,inactive,inactive,inactive,,
O=C(Nc1ccccc1)c1cc([N+](=O)[O-])ccc1Cl,inactive,inactive,-23.2,inactive,inactive,inactive,,inactive,inactive,,
CC(C)(Cc1c[nH]c2ccccc12)NCC(O)COc1ccccc1C#N (centres undefined),16.9 µM (active),inactive,,inactive,inactive,inactive,,,inactive,,19 µM (active)
CC(C)=CCC/C(C)=C/C=N/O,inactive,inactive,-25.1,,inactive,inactive,inactive,inactive,,inactive,
CC(C(=O)O)c1ccc2c(c1)Cc1cccnc1O2 (centres undefined),inactive,inactive,1.21,inactive,inactive,inactive,inactive,,inactive,,
CCCCCCCCNC,inactive,inactive,3.01,inactive,inactive,inactive,inactive,inactive,inactive,,
O=S(=O)(O)c1cc(Cl)c(Cl)cc1Cl,inactive,inactive,-19.4,inactive,,inactive,inactive,inactive,inactive,,
O=C(O)c1ccccc1[N+](=O)[O-],inactive,inactive,24.4,inactive,inactive,inactive,inactive,inactive,inactive,,
Oc1ccc(CCNCCCCCCNCCc2ccccc2)cc1O,23.9 µM (active),inactive,,inactive,inactive,,,,inactive,inactive,23.9 µM (active)
CC1(COc2ccc(CC3SC(=O)NC3=O)cc2)CCCCC1 (centres undefined),inactive,inactive,1.6,,inactive,inactive,,inactive,,inactive,
CCOC(C)OCC,inactive,inactive,-0.223,inactive,inactive,inactive,inactive,inactive,inactive,,
C1=COCCC1,inactive,inactive,1.01,inactive,inactive,inactive,inactive,inactive,inactive,,
Cc1cc(SC2=C(O)C[C@@](CCc3ccc(N)cc3)(C(C)C)OC2=O)c(C(C)(C)C)cc1CO,inactive,inactive,-1.78,inactive,inactive,inactive,inactive,11 µM (active),inactive,,
Cc1c(N=C=O)cccc1N=C=O,inactive,inactive,2.75,inactive,inactive,inactive,,,inactive,,
CC1(C)[C@@H]2CC[C@]3(C2)[C@@H]1C(=O)CCC3(C)C,inactive,inactive,3.71,inactive,inactive,inactive,inactive,inactive,inactive,,
O=C(O)c1cccc(C(=O)O)c1C(=O)O,inactive,inactive,-17,inactive,inactive,inactive,inactive,inactive,inactive,,

# Source: PubChem BioAssay (Tox21)
